We go through 24 compounds from PubChem BioAssay (NCATS).

Records with an inconclusive call do not appear. Entries that show only a call come without a potency. Values without a mark were called inactive. Activity calls are given as the source filed them. Calls come from the whole dose curve; as a rule, active = well fitted curve in the direction sought with a large enough effect; inconclusive = small, poorly fitted or top-dose-only effect, or another doubt; inactive = no such curve, though single readings can be large; an effect the other way counts as inactive or inconclusive.

One assay deals with Tov112D. Description: Primary qHTS to identify gynecologic anti-cancer compounds using libraries of approved drugs and bioactive compounds (AID 1345084). Note: nearly all actives have a fitted effect of over 55% in size. Note: potency is the fitted concentration of half-maximal effect. As to conditions: Gynecologic cancer cell panel viability, ATPlite luminescence, 48 h; series mostly up to 57.5 µM. The gist of the method:
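Cytotoxicity screen measuring ATP content by luciferase luminescence. Each compound is applied at five concentrations for 48 h at 37 C with 5% CO2.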
Background: In qHTS, concentration-response curves come from the screen itself.
In the case of `COc1ccc(Cn2ccc3ccc(C(=O)NO)cc32)cc1`, the Potency entry was “inactive”. Still for that read-out and setting: next, `O=C(CCCN1CCN(c2ccc(F)cc2)CC1)NC1c2ccccc2CSc2ccccc21` (stereo unspecified): “inactive”.

Regarding `Cc1cc(-c2ncc(CC(=O)Nc3ccc(-c4cnccn4)cn3)cc2C)ccn1`, the Potency result was “inactive”. The same measure, in the same setting: in the case of `Clc1ccc(C2(c3ccc(-c4cn[nH]c4)cc3)CCNCC2)cc1` it was “inactive”; in that of `CN1c2ccccc2C(=O)N2CCc3c([nH]c4ccccc34)C21` (stereo unspecified), 3.55 µM (active); in that of `CCn1c(-c2nonc2N)nc2cncc(CNC3CCNCC3)c21`, “inactive”. The same measure, in the same setting: in the case of `CNc1nc(Nc2ccc(C(=O)N3CCOCC3)cc2OC)ncc1Cl` it was “inactive”; in that of `O=C(Nc1cccc2c(=O)cc(-c3nn[nH]n3)oc12)c1ccc(OCCCCc2ccccc2)cc1`, “inactive”; in that of `O=C(Nc1ccc(OC(F)(F)F)cc1)c1sccc1NCc1ccnc2ccccc12`, “inactive”. On the same count and under the same terms, in the case of `COc1nccc(-c2c(-c3ccc(F)cc3)ncn2C2CCNCC2)n1` it was “inactive”. For the compound `Nc1[nH]nc2nnc(-c3c(-c4ccccc4)nn4ccccc34)cc12`, the Potency result was “inactive”. Still for that read-out and setting: next, `C[C@@H](N)c1ccc(C(=O)Nc2ccnc3[nH]ccc23)cc1`: 25.1 µM (active); `C[C@@]1(C(=O)Nc2ccc(F)nc2)CCCN1c1nc(Nc2cc(C3CC3)[nH]n2)c2cccn2n1`: “inactive”. Same read-out and setting: in the case of `N#CC1(c2cccc(C(=O)Nc3cc(Oc4ccc5nc(NC(=O)C6CC6)sc5n4)ccc3F)c2Cl)CC1` it was 5.62 µM (active); in that of `CN1CCC(COc2cnc(-c3cccc(Cn4nc(-c5cccc(C#N)c5)ccc4=O)c3)nc2)CC1`, “inactive”; in that of `COc1ccnc(CS(=O)c2nc3ccc(OC(F)F)cc3[nH]2)c1OC` (stereo unspecified), “inactive”.

With `COc1ccc(-c2cc3nccn3c(Nc3ncccc3C(N)=O)n2)cc1OC`, the Potency result was “inactive”. The same measure, in the same setting: next, `CNC(=O)c1cc(Oc2ccc(NC(=O)Nc3ccc(Cl)c(C(F)(F)F)c3)c(F)c2)ccn1`: “inactive”; `O=C1NC(=O)C(c2cnc3ccccn23)=C1c1cn2c3c(cccc13)CN(C(=O)N1CCOCC1)CC2`: “inactive”. Still for that read-out and setting: in the case of `Cc1ccccc1C(=O)c1ccc(Nc2ccc(Br)cc2N)cc1Cl` it was “inactive”.

System in another assay: not listed separately
Description: Drug repurposing screens with cells derived from glioblastoma tumor samples (AID 1345199). Note: nearly all actives have a fitted effect of over 40% in size. To be noted: GBM patient neurospheres viability, ATP luminescence, 48 h; at 45.9 µM (top of the series); tumour line B. The gist of the method:
(§1)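 Four patient lines of CD133+ GBM neurospheres were screened at several concentrations; hits were retested in those lines plus three slower-growing GBM lines, using 48-hour treatment and ATP-based viability.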
In the case of `O=C(CCCN1CCN(c2ccc(F)cc2)CC1)NC1c2ccccc2CSc2ccccc21` (stereo unspecified), the activity, negative = cell killing is -21%. Same read-out and setting: next, `O=C(Nc1cccc2c(=O)cc(-c3nn[nH]n3)oc12)c1ccc(OCCCCc2ccccc2)cc1`: 1.64%; `COc1ccnc(CS(=O)c2nc3ccc(OC(F)F)cc3[nH]2)c1OC` (stereo unspecified): -25.5%.

The assay is the same for the next values; noted with them: GBM patient neurospheres viability, ATP luminescence, 48 h; at 45.9 µM (top of the series); tumour line D.
Take `O=C(CCCN1CCN(c2ccc(F)cc2)CC1)NC1c2ccccc2CSc2ccccc21` (stereo unspecified): the activity, negative = cell killing was -27.4%. Regarding `O=C(Nc1cccc2c(=O)cc(-c3nn[nH]n3)oc12)c1ccc(OCCCCc2ccccc2)cc1`, the activity, negative = cell killing is -5.85%. On the same count and under the same terms, next, `COc1ccnc(CS(=O)c2nc3ccc(OC(F)F)cc3[nH]2)c1OC` (stereo unspecified): -22.5%.

The subject of another assay is astro. The description is as above. To be noted: viability, ATP luminescence, 48 h; series mostly up to 45.9 µM. The gist of the method:
as §1
As to `O=C(CCCN1CCN(c2ccc(F)cc2)CC1)NC1c2ccccc2CSc2ccccc21` (stereo unspecified), the Potency result was “inactive”. Regarding `O=C(Nc1cccc2c(=O)cc(-c3nn[nH]n3)oc12)c1ccc(OCCCCc2ccccc2)cc1`, the Potency entry was “inactive”. In the case of `COc1ccnc(CS(=O)c2nc3ccc(OC(F)F)cc3[nH]2)c1OC` (stereo unspecified), the Potency result is “inactive”.

System in another assay: not listed separately
Description: qHTS assay to identify inhibitors of the type 1 interferon - major histocompatibility complex class I in skeletal muscle: Counter screen cell viability and HiBit confirmation (AID 1347412). Note: nearly all actives have a fitted effect of over 60% in size. Note: potency is the fitted concentration of half-maximal effect. As to conditions: iHSKM muscle cells + IFN-b, HiBiT or CellTiter-Glo, 24 h; HiBiT. The gist of the method:
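CRISPR HLA-B*08:01-HiBit immortalized human myoblasts (C25cl48) stimulated with 4 ng/ml IFN-beta and compounds (12-point 1:3, top 46 uM final) for 24 h at 37 C. Duplicate plates read by HiBit lytic luminescence or CellTiter Glo ATP.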
As to `Nc1ncnc2c1c(-c1cccc(OCc3ccccc3)c1)cn2C1CC(CN2CCC2)C1` (stereo unspecified), the Potency was 22.2 µM (active). Still for that read-out and setting: in the case of `CC1(COc2ccc3c(c2)ncn3-c2ccc3cccc(N4CCC(N)CC4)c3n2)COC1` it was 3.52 µM (active); in that of `COc1ccc(-c2cc3nccn3c(Nc3ncccc3C(N)=O)n2)cc1OC`, 7.87 µM (active).

Staying with this assay, now noted: iHSKM muscle cells + IFN-b, HiBiT or CellTiter-Glo, 24 h; Viability; at 45.9 µM (top of the series).
With `CC[C@H](CC#N)OC(=O)N[C@@H](C)c1cccc(NC(=O)Nc2ccc(-c3cnco3)c(OC)c2)c1`, the activity change, negative = inhibition is -7.06%.

`COc1ccc(-c2cc3nccn3c(Nc3ncccc3C(N)=O)n2)cc1OC`: the activity change, negative = inhibition was -22.4%. Take `CC(C)CNc1ccnc(NCc2csc(-c3ccccc3)n2)n1`: the activity change, negative = inhibition is -28.7%.

In the case of `CNC(=O)c1cc(Oc2ccc(NC(=O)Nc3ccc(Cl)c(C(F)(F)F)c3)c(F)c2)ccn1`, the activity change, negative = inhibition is 2.73%.
